Reference: PubChem BioAssay (NCI)
The panel holds about 79,000 compounds, 15% with a hit somewhere; the sample as a whole holds those more often. The source made the active and inactive calls. Rule as the data show it: active = growth inhibition above about 70%; inactive = the rest.

What was measured:
[1] = NCI Yeast Anticancer Drug Screen. Data for the rad50 strain (AID 155);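 also: 0% = growth of vehicle-only cultures of the same strain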; conditions: S. cerevisiae rad50 strain growth inhibition, hits give high values
Method in brief: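 Genetically altered yeast (DNA repair pathway); compound treatment; growth inhibition vs vehicle ctrl.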

[2] = NCI Yeast Anticancer Drug Screen. Data for the mec2-1 strain (AID 157); conditions: S. cerevisiae mec2-1 strain, hits give high values
Method in brief: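 Compounds were applied to mec2-1 yeast cells. Their growth was then compared with that of vehicle-treated cultures to give growth inhibition.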

[3] = NCI Yeast Anticancer Drug Screen. Data for the sgs1 mgt1 strain (AID 161);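 also: 0% = growth of cultures given vehicle only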; conditions: S. cerevisiae sgs1 mgt1 strain, hits give high values
Method in brief: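 Yeast cells carrying a defined DNA-repair defect were exposed to test compounds. Growth inhibition was measured relative to vehicle-treated controls.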

[4] = NCI Yeast Anticancer Drug Screen. Data for the cln2 rad14 strain (AID 165);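 also: 0% = growth equal to vehicle treated cultures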; conditions: S. cerevisiae cln2 rad14 strain, hits give high values
Method in brief: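 Strain: cln2 rad14 yeast, altered in cell cycle control and DNA damage repair. Read-out: growth inhibition vs vehicle.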

[5] = NCI Yeast Anticancer Drug Screen. Data for the bub3 strain (AID 167); conditions: S. cerevisiae bub3 mutant strain, hits give high values
Method in brief: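 Yeast carrying a defined mutation is treated with each compound, and growth is compared with that of vehicle-exposed cells to give inhibition.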

[6] = NCI Yeast Anticancer Drug Screen. Data for the mlh1 rad18 strain (AID 175); conditions: S. cerevisiae mlh1 rad18 strain growth inhibition, hits give high values
Method in brief: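 A repair-deficient yeast strain is exposed to test compound, and growth is scored relative to vehicle-treated controls.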

[7] = at 5.0 µM (retest, dose inferred, filed as 0.5)
[8] = at 50.0 µM (retest, dose inferred, filed as 5.0)

Measured: growth inhibition

O=C(NCCCCC(NC(=O)OCc1ccccc1)C(=O)Nc1ccc(Nc2ccc(NC(=O)C(CCCCNC(=O)OCc3ccccc3)NC(=O)OCc3ccccc3)cc2)cc1)OCc1ccccc1 (configuration not stated)
active: [1]; at 50.0 µM 99% | [2]; at 50.0 µM 99.5% | [3]; at 50.0 µM 99.4% | [4]; at 50.0 µM 87.7% | [5]; at 50.0 µM 99.1% | [6]; at 50.0 µM 98.4%
inactive: [1]; [7] 0% | [1]; [8] -12% | [2]; [7] -3% | [2]; [8] -13% | [3]; [7] -2% | [3]; [8] -29% | [4]; [7] -1% | [4]; [8] 0% | [5]; [7] 2% | [5]; [8] 34% | [6]; [7] -1% | [6]; [8] -12%

O=c1nc(N2CCCC2)nc(N2CCCC2)s1
inactive: [1]; [7] -16% | [1]; [8] -8% | [1]; at 50.0 µM -11.4% | [2]; [7] 4% | [2]; [8] -14% | [2]; at 50.0 µM 0.8% | [3]; [7] -1% | [3]; [8] -11% | [3]; at 50.0 µM -9.25% | [4]; [7] 14% | [4]; [8] -5% | [4]; at 50.0 µM -38.6% | [5]; [7] -7% | [5]; [8] -10% | [5]; at 50.0 µM -4.15% | [6]; [7] 14% | [6]; [8] -1% | [6]; at 50.0 µM 7.45%

CCCCCCCN(CCCCCCC)CC(O)Cc1cc2c(c3ccccc13)CCCC2 (configuration not stated)
inactive: [1]; [7] 6% | [2]; [7] 17% | [3]; [7] 36% | [4]; [7] 4% | [5]; [7] 3% | [6]; [7] 24%
active: [1]; [8] 97% | [1]; at 50.0 µM 98.8% | [2]; [8] 98% | [2]; at 50.0 µM 94.7% | [3]; [8] 98% | [3]; at 50.0 µM 99.5% | [4]; [8] 97% | [4]; at 50.0 µM 98.7% | [5]; [8] 96% | [5]; at 50.0 µM 94.7% | [6]; [8] 97% | [6]; at 50.0 µM 98%

COc1cc(C(c2cc3c(cc2OC(C)=O)OCO3)C(C)C(C)=O)cc(OC)c1OC (configuration not stated)
active: [1]; [8] 84% | [3]; [8] 95%
inactive: [1]; [7] 3% | [1]; at 50.0 µM -8.35% | [2]; [7] 4% | [2]; [8] 66% | [2]; at 50.0 µM 13.8% | [3]; [7] 5% | [3]; at 50.0 µM 0.1% | [4]; [7] 7% | [4]; [8] 49% | [4]; at 50.0 µM 51.2% | [5]; [7] 1% | [5]; [8] 40% | [5]; at 50.0 µM -1.75% | [6]; [7] 1% | [6]; [8] 38% | [6]; at 50.0 µM 29.1%

NC(=S)Nc1ccccc1O
active: [5]; [8] 72% | [5]; at 50.0 µM 80.3%
inactive: [1]; [7] 6% | [1]; [8] 43% | [1]; at 50.0 µM 50.5% | [2]; [7] -10% | [2]; [8] 19% | [2]; at 50.0 µM 50.9% | [3]; [7] 6% | [3]; [8] 15% | [3]; at 50.0 µM 40.9% | [4]; [7] 0% | [4]; [8] 21% | [4]; at 50.0 µM 8.25% | [5]; [7] 17% | [6]; [7] 14% | [6]; [8] 46% | [6]; at 50.0 µM 59.2%

O=C(C(=Cn1c(=S)[nH]c2ccc([N+](=O)[O-])cc21)C(=O)c1ccccc1)c1ccccc1
inactive: [1]; [7] -10% | [1]; [8] 3% | [2]; [7] -14% | [2]; [8] -2% | [3]; [7] -7% | [3]; [8] 1% | [4]; [7] -23% | [4]; [8] -17% | [5]; [7] -5% | [5]; [8] 6% | [6]; [7] -4% | [6]; [8] 0%
active: [1]; at 50.0 µM 98% | [2]; at 50.0 µM 92.5% | [3]; at 50.0 µM 92.2% | [4]; at 50.0 µM 74.8% | [5]; at 50.0 µM 94.9% | [6]; at 50.0 µM 96.3%

CC1CCC(C(C)(C)c2ccc(O)cc2)CC1 (configuration not stated)
inactive: [1]; [7] 0% | [2]; [7] -1% | [3]; [7] 3% | [4]; [7] -6% | [5]; [7] -4% | [6]; [7] -6%
active: [1]; [8] 97% | [1]; at 50.0 µM 97.7% | [2]; [8] 98% | [2]; at 50.0 µM 98.2% | [3]; [8] 98% | [3]; at 50.0 µM 98.8% | [4]; [8] 96% | [4]; at 50.0 µM 97.6% | [5]; [8] 97% | [5]; at 50.0 µM 98.3% | [6]; [8] 98% | [6]; at 50.0 µM 98.3%

O=c1oc2ccccc2c(O)c1/C=N/C(=S)NCc1ccccc1
active: [1]; at 50.0 µM 83.8% | [2]; at 50.0 µM 85.8% | [3]; at 50.0 µM 87.3% | [4]; at 50.0 µM 76.2% | [5]; at 50.0 µM 78.3%
inactive: [1]; [7] -28% | [1]; [8] -15% | [2]; [7] -11% | [2]; [8] -18% | [3]; [7] -19% | [3]; [8] -19% | [4]; [7] -19% | [4]; [8] 10% | [5]; [7] -19% | [5]; [8] 2% | [6]; [7] -36% | [6]; [8] -12% | [6]; at 50.0 µM -42.5%

Cc1c[nH]c2c(O)cc3c(c12)[C@H](CCl)CN3C(=O)c1cc2cc(NC(=O)Nc3ccc4[nH]c(C(=O)N5C[C@@H](CCl)c6c5cc(O)c5[nH]cc(C)c65)cc4c3)ccc2[nH]1
active: [1]; [8] 70% | [6]; [7] 78% | [6]; [8] 86%
inactive: [1]; [7] 38% | [1]; at 50.0 µM 17.4% | [2]; [7] 30% | [2]; [8] 63% | [2]; at 50.0 µM 33.6% | [3]; [7] 33% | [3]; [8] 64% | [3]; at 50.0 µM -12.9% | [4]; [7] 14% | [4]; [8] 34% | [4]; at 50.0 µM -3.3% | [5]; [7] 34% | [5]; [8] 56% | [5]; at 50.0 µM -0.05% | [6]; at 50.0 µM 3.2%
